Screening results as filed in PubChem BioAssay.
Compounds with a hit are over-represented: about 3.4% of the library has one in this group of screens.
MITF primary – MITF inhibitors, primary screen, biochemical, AlphaScreen, human; Microphthalmia-associated transcription factor (Homo sapiens), O75030; AlphaScreen MITF homodimerization, bead proximity signal; inhibition, % at 2.6 µM; actives 0.91% (n = 650,000); in the data active = inhibition above about 50%
Target sequence (O75030 whole entry, looked up): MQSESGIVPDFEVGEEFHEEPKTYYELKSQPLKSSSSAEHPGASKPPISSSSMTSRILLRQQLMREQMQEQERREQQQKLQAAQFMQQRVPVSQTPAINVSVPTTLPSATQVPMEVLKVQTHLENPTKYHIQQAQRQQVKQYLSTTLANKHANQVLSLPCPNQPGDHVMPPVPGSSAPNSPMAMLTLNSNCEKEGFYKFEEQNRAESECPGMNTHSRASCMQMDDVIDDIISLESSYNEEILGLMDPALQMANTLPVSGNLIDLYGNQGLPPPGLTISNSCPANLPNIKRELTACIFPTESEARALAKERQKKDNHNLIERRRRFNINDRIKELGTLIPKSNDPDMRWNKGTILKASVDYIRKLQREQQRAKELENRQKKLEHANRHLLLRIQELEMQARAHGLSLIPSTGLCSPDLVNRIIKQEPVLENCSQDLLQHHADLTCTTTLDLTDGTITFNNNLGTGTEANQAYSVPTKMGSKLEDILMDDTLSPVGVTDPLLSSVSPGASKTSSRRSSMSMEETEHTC
TEAD-YAP inh – TEAD-YAP interaction inhibition, primary screen, TEAD-YAP interaction inhibitor project, luminescence, HEK-TIYL cells; actives 1.4% (n = 640,000); AID 1259422, 2018; inhibition, % at 9.12 µM; TEAD-Gal4/YAP UAS-luciferase luminescence; in the data active = inhibition above about 32%
GPR151 ag – activators of human GPR151, primary screen, cell-based, PathHunter beta-arrestin, luminescence | G-protein coupled receptor 151 (Homo sapiens), Q8TDV0 | PathHunter beta-arrestin GPR151 cells | activation, % at 11.2 µM | actives 1% (n = 650,000) | AID 1508602, 2020; in the data active = activation above about 4.9%
FBW7 activator – FBW7 E3 ligase activators, primary screen, biochemical, AlphaScreen, human; AlphaScreen FBW7–phospho-cyclin E peptide binding, activator screen; normalized activity (activation), % at 26.1 µM; actives 0.13% (n = 650,000); AID 1259310, 2017; in the data active = normalized activity above about 1.9%;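 also: purified mutant Fbw7 with reduced substrate affinity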
Large screens that a line does not name were inactive.

c1nc(CCNc2nc3nonc3nc2N2CCCC2)cs1	none
OCCCNc1ccc2ncc(-c3ccc(F)cc3)n2n1	TEAD-YAP inh 54
C=CCNC(=O)/C(=C\c1ccc(-c2ccc(Cl)cc2)o1)NC(=O)c1ccccc1	none
O=C(Nc1nc(-c2cc(Cl)sc2Cl)cs1)c1ccc([N+](=O)[O-])s1	TEAD-YAP inh 67
O=c1nc(N/N=C/C=C/c2ccccc2)cn[nH]1	TEAD-YAP inh 50
Cc1cc(C(=O)COC(=O)c2ccccc2Br)c(C)n1CC1CCCO1 (centres undefined)	TEAD-YAP inh 92
COc1ccc(-n2nc(C(=O)NCC(=O)NCC3COc4ccccc4O3)c3ccccc3c2=O)cc1OC (centres undefined)	TEAD-YAP inh 36.4
CCN(c1ccccc1)S(=O)(=O)c1ccc(F)c(C(=O)Nc2cccc(Cl)c2C)c1	none
c1ccc(Oc2cccc(OCCCCN3CCOCC3)c2)cc1	none
COC(=O)c1ccc(C2C3(C#N)C(N)=NC(OC)(OC)C23C#N)cc1 (centres undefined)	none
O=C(O)CCNc1nc2ccccc2s1	TEAD-YAP inh 42.3
Cc1ccc(/C=C2\SC(=S)N(C)C2=O)o1	none
CCN1C=C\C(=C/C=C(/C=C/c2cc[n+](CC)cc2)c2cc[n+](CC)c3ccccc23)c2ccccc21	none
O=C(Nc1cccc2ncccc12)c1ccc(N2CCCCC2)c([N+](=O)[O-])c1	TEAD-YAP inh 32.2
O=C(CNCc1ccccc1)Nc1ccc(C(=O)N2CCCC2)cc1	TEAD-YAP inh 44
O=C(Nc1ccc(Oc2ccccc2)cc1)c1ccc(F)c(S(=O)(=O)N2CCCCC2)c1	TEAD-YAP inh 37
CC(C)(C)c1ccc(-c2nc(-c3ccc(Br)cc3)no2)cc1	none
COc1cc(/C=N/NC(=O)c2n[nH]c3c2CCCC3)ccc1O	TEAD-YAP inh 36
COc1ccc(-n2nc(C(=O)c3ccccc3)c(C(F)(F)F)cc2=O)cn1	TEAD-YAP inh 49.1
Clc1ccc(COc2ccccc2C2N(c3ccccc3)N=C(c3ccccc3)N2c2ccccc2)cc1 (centres undefined)	TEAD-YAP inh 85
CCCNc1nc(-c2cccs2)nc2c1ncn2CCN1CCCC1=O	none
COc1ccc(OC)c(CN2CCN(Cc3ccc(OC)cc3OC)CC2)c1	none
Cc1ccc(C(=O)Nc2sc(C)c(C)c2C(=O)O)cc1	TEAD-YAP inh 49
C/C=C/COC(=O)c1[nH]c2c(c1C)C(=O)CC(c1ccco1)C2 (centres undefined)	TEAD-YAP inh 57
O=C(NCCO)c1cccc(N2CCCC2CO)n1 (centres undefined)	none
Cc1cc(C)nc(/N=C(\N)Nc2ccccc2-c2ccccc2)n1	TEAD-YAP inh 43
O=C(N/N=C\c1ccccc1O)c1cnccn1	MITF primary 59
COc1ccc(C2c3[nH]c4ccccc4c3CCN2C(=O)CNC(C)=O)c(C)c1C (centres undefined)	none
Fc1ccc(CSc2nnnn2-c2ccc3c(c2)OCO3)c(Cl)c1	TEAD-YAP inh 51
COc1ccc(/C=C(/NC(=O)c2ccccc2)C(=O)N/N=C/c2cccc(O)c2)cc1OC	none
CSc1c(CC(=O)Nc2ccc(Cl)cc2[N+](=O)[O-])n(Cc2ccccc2)c2ccccc12	none
CCOc1ccc(-c2cc(=O)n(CC(=O)NCc3cccs3)cn2)cc1	TEAD-YAP inh 44
Cc1ccc(-c2nc3s/c(=C/c4ccc(-c5ccc(Br)cc5)o4)c(=O)n3n2)cc1	none
COc1ccc2cc3c(N)nn(C(=O)c4cccc(Cl)c4)c3nc2c1	none
NNC(=O)CNc1c(-c2ccsc2)nc2ccccn12	TEAD-YAP inh 52
CC(=O)c1c(C)[nH]c(C(=O)Nc2ccc(C)cn2)c1C	TEAD-YAP inh 53
CCc1cccc(C)c1NC(=O)c1cc2ccccc2oc1=O	none
CCN(Cc1ccccc1)S(=O)(=O)c1cc(C(=O)Nc2ccc(C)c(F)c2)ccc1F	TEAD-YAP inh 57
Cc1cccc(-n2ncc3c(NC4CCCCC4)ncnc32)c1	TEAD-YAP inh 53
O=C(Nc1nc2ccc(-c3cn[nH]c3)cc2s1)C1COc2ccc(F)cc2C1 (centres undefined)	TEAD-YAP inh 48
COc1ccc(CCNc2nc(NC3CCC(O)CC3)nc3c2ncn3-c2ccsc2)cc1 (centres undefined)	TEAD-YAP inh 48.4
CNC(=O)c1ccccc1Nc1cc(NC(=O)Cc2ccccc2)ncc1C(F)(F)F	TEAD-YAP inh 72
FC(F)(F)c1ccc(Cn2cnc3c(NC4CC4)nc(Nc4ccccc4)nc32)cc1	TEAD-YAP inh 35
N#C/C(=C\Nc1ccc2c(c1)OCO2)c1nc(-c2ccc3c(c2)OCO3)cs1	none
Cc1cccc(C)c1NC(=O)NCCCNc1nc2cc3c(cc2cc1C#N)OCO3	none
COc1cccc(-n2nc(C(=O)NCCc3ccc(OC)c(OC)c3)c3ccccc3c2=O)c1	TEAD-YAP inh 35.8
O=C(Nc1cccc(C(F)(F)F)c1)c1ccc([N+](=O)[O-])o1	TEAD-YAP inh 35.8
CCOC(=O)c1c(-c2ccccc2)csc1NC(=O)CCN1CCN(C)CC1	none
CN1CCN(c2ccnc3c(-c4ccccc4F)cnn23)CC1	TEAD-YAP inh 67
Cc1onc(-c2ccccc2Cl)c1C(=O)Nc1nnc(SCC(=O)Nc2nc3ccccc3s2)s1	none
CC1(C)CC(=O)C2=C(C1)NC(=S)NC2c1cccc(F)c1 (centres undefined)	TEAD-YAP inh 52
CC(C)(C)c1ccc(C(=O)Nc2ncc(S(=O)(=O)c3ccc([N+](=O)[O-])cc3)s2)cc1	none
O=C(N/N=C/c1cc([N+](=O)[O-])ccc1Cl)c1cccnc1	none
Cc1cccc(N=C2NC(=O)/C(=C\c3ccc(N(C)C)cc3)S2)c1	TEAD-YAP inh 42
O=c1c2cccnc2n(Cc2ccc([N+](=O)[O-])cc2)c(=O)n1Cc1ccc(F)cc1	none
CN1CCC(NC(c2ccccc2)c2ccccc2)CC1	none
COC(=O)CS(=O)c1ccc(S(=O)C(F)(F)F)cc1[N+](=O)[O-] (centres undefined)	none
O=C(CCc1ccccc1)Nc1nnc(-c2ccco2)s1	none
Cc1ccc(-n2nc3c(c2NC(=O)c2ccc([N+](=O)[O-])cc2)CS(=O)(=O)C3)c(C)c1	none
CCC(=O)Nc1ccc2oc(-c3cccc(Br)c3)nc2c1	TEAD-YAP inh 57
CCC1(O)CC2CN(CCc3c([nH]c4ccccc34)[C@@](C(=O)OC)(c3cc4c(cc3OC)N(C=O)C3[C@]45CCN4CC=C[C@@](CC)([C@@H](OC(C)=O)[C@]3(O)C(=O)OC)[C@H]45)C2)C1 (some centres undefined)	TEAD-YAP inh 69
COc1ccc(OCCCNCCO)cc1	TEAD-YAP inh 41
CC(=O)c1cccc(NC(=O)CSc2nnc3c4ccccc4n(CCc4ccccc4)c3n2)c1	TEAD-YAP inh 40.3
CCN1C(=O)/C(=C\c2cc(C)n(-c3ccc(OC)cc3)c2C)C(C(=O)OC)=C1C	MITF primary 76
Oc1c(CN2CCOCC2)ccc2cccnc12	MITF primary 95
